Experimental data as given in ChEMBL document CHEMBL1961873, “Compounds: GSK PKIS; Assays: Nanosyn kinase panel” (2012).

target: T1, 3-phosphoinositide-dependent protein kinase 1 (Homo sapiens) (UniProt O15530); conditions: at 0.1 µM;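 further: values are mean inhibition of PDK1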
T1 sequence (whole entry): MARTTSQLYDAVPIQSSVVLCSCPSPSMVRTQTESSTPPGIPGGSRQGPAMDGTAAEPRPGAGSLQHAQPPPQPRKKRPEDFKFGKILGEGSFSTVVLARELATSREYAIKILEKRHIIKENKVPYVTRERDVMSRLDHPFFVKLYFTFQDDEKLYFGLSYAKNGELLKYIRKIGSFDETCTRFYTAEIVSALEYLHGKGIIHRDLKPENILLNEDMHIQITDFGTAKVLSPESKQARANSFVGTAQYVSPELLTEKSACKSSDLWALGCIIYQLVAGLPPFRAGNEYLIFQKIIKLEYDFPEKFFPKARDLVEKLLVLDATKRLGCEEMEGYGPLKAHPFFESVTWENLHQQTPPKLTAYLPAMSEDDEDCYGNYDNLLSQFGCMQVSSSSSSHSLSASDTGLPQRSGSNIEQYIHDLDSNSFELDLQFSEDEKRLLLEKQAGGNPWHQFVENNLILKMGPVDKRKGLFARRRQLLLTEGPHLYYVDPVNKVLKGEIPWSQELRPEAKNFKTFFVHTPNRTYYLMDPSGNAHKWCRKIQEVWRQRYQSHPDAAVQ

Compound	inhibition [%]
COc1ccc(-c2coc3ncnc(N)c23)cc1	0.68
Cc1cc(O)cc(C)c1/C=C/c1cncc(-c2nn[nH]n2)c1	2.02
NCc1ccc(-c2nc(-c3ccc(Cl)c(O)c3)c(-c3ccncc3)[nH]2)cc1	2.25
Cc1ccc(C(=O)NC2CCCCC2)cc1-c1ccc(C(=O)NCC2CC2)cc1	3.8
COc1cccc(-n2ncc3c(N/N=C/c4cccc(F)c4)ncnc32)c1	1.33
[O-][S+]1CCN(Cc2ccc(-c3ccc4ncnc(Nc5ccc(OCc6ccccc6)c(F)c5)c4c3)o2)CC1	2.01
COc1cc2c(cc1Nc1nc(N3CCc4ccccc43)c3cc[nH]c3n1)N(C(=O)CN(C)C)CC2	1.89
COc1cc2ncn(-c3cc(OCc4ccccc4Cl)c(C(N)=O)s3)c2cc1OC	7.8
COc1ccccc1Nc1ncc(-c2ccccc2)o1	7.73
c1cnn2ncc(-c3ccnc(Nc4ccc5c(c4)OCCO5)n3)c2c1	4.84
CS(=O)(=O)CCN(CC#N)Cc1ccc(-c2ccc3ncnc(Nc4ccc(OCc5cccc(F)c5)c(Cl)c4)c3c2)o1	0.12
CS(=O)(=O)CCNCc1ccc(-c2ccc3ncnc(Nc4ccc(OCc5cccc(F)c5)c(C(F)(F)F)c4)c3c2)o1	2.02
COc1ccc(-c2nn3ncccc3c2-c2ccnc(Nc3ccc(Cl)c(C(F)(F)F)c3)n2)cc1	0.17
CCn1c(-c2nonc2N)nc2ccncc21	2.45
Nc1ncnc2occ(-c3ccc(NC(=O)Nc4cccc(C(F)(F)F)c4)cc3)c12	-1.02
CC(C)=Cc1cccc2c1/C(=N/Nc1ccc(S(N)(=O)=O)cc1)C(=O)N2	10.4
Fc1cccc(COc2ccc(Nc3ncnc4cc(-c5ccc[nH]5)sc34)cc2Cl)c1	1.86

Compound	inhibition [%]
CCN1CCC(CC(=O)Nc2n[nH]c3nc(-c4cccs4)c(Br)cc23)CC1	-2.02
NC(=O)c1ccc(-c2nc(-c3ccccn3)c(-c3ccc4c(c3)OCO4)[nH]2)cc1	2.65
CCn1c(-c2nonc2N)nc2c(C#CC(C)(C)O)nc(OC[C@@H](N)c3ccccc3)cc21	0.47
CCn1c(-c2nonc2N)nc2cncc(C(=O)N3CC[C@H](N)C3)c21	9.36
Cc1ccc(NC(=O)c2ccnc(N3CCCC3)c2)cc1-c1ccc(C(=O)NCC2CC2)cc1	2.23
COc1cc(C)c(NC(=O)CN(C)C)cc1Nc1nc(Nc2cccc(F)c2C(N)=O)c2cc[nH]c2n1	2.96
CCn1c(-c2nonc2N)nc2cnc(Oc3cccc(NC(=O)c4ccc(OCCN5CCOCC5)cc4)c3)cc21	2.08
Nc1nc(-c2ccc3c(c2)C(=Cc2cc(Br)c(O)c(Br)c2)C(=O)N3)cs1	-1.98
COc1ccc(-c2ccncc2)cc1C(N)=O	1.13
CC1=C(C(=O)Nc2ccc3[nH]ncc3c2)C(c2ccc(Cl)c(Cl)c2)CC(=O)N1 (stereo not drawn)	3.64
Fc1cccc(COc2ccc(Nc3ncnc4sc(-c5cccs5)cc34)cc2Cl)c1	-0.7
CN1CCC(C(=O)Nc2n[nH]c3nnc(-c4ccccc4)cc23)CC1	0.14
Cc1nn(C)c2cc(N(C)c3ccnc(Nc4cccc(S(N)(=O)=O)c4)n3)ccc12	1.33
COC(=O)Nc1nc2cc(Oc3ccc(NC(=O)Nc4cccc(C(=O)O)c4)cc3)ccc2[nH]1	2.53
CS(=O)(=O)CCNCc1nc(-c2ccc3ncnc(Nc4ccc(F)c(Cl)c4)c3c2)cs1	1.98
CS(=O)(=O)CCNCc1ccc(-c2ccc3ncnc(Nc4ccc(OCc5ccccc5)c(Cl)c4)c3c2)o1	-0.51
COC(=O)Nc1nc2cc(Oc3cccc(NC(=O)Nc4cc(C(F)(F)F)ccc4F)c3)ccc2[nH]1	1.08

target: cAMP-dependent protein kinase catalytic subunit alpha (Homo sapiens) (UniProt P17612); conditions: at 0.1 µM;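 further: reported value is the mean percent inhibition of PKA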

Compound	inhibition [%]
COc1ccc(-c2coc3ncnc(N)c23)cc1	1.5
Cc1cc(O)cc(C)c1/C=C/c1cncc(-c2nn[nH]n2)c1	-1.63
NCc1ccc(-c2nc(-c3ccc(Cl)c(O)c3)c(-c3ccncc3)[nH]2)cc1	1.31
Cc1ccc(C(=O)NC2CCCCC2)cc1-c1ccc(C(=O)NCC2CC2)cc1	3.21
COc1cccc(-n2ncc3c(N/N=C/c4cccc(F)c4)ncnc32)c1	-1.81
[O-][S+]1CCN(Cc2ccc(-c3ccc4ncnc(Nc5ccc(OCc6ccccc6)c(F)c5)c4c3)o2)CC1	0.99
COc1cc2c(cc1Nc1nc(N3CCc4ccccc43)c3cc[nH]c3n1)N(C(=O)CN(C)C)CC2	1.41
COc1cc2ncn(-c3cc(OCc4ccccc4Cl)c(C(N)=O)s3)c2cc1OC	-0.08
COc1ccccc1Nc1ncc(-c2ccccc2)o1	1.58
c1cnn2ncc(-c3ccnc(Nc4ccc5c(c4)OCCO5)n3)c2c1	1.74
CS(=O)(=O)CCN(CC#N)Cc1ccc(-c2ccc3ncnc(Nc4ccc(OCc5cccc(F)c5)c(Cl)c4)c3c2)o1	-3.08
CS(=O)(=O)CCNCc1ccc(-c2ccc3ncnc(Nc4ccc(OCc5cccc(F)c5)c(C(F)(F)F)c4)c3c2)o1	1.79
COc1ccc(-c2nn3ncccc3c2-c2ccnc(Nc3ccc(Cl)c(C(F)(F)F)c3)n2)cc1	1.59
CCn1c(-c2nonc2N)nc2ccncc21	0.35
Nc1ncnc2occ(-c3ccc(NC(=O)Nc4cccc(C(F)(F)F)c4)cc3)c12	2.38
CC(C)=Cc1cccc2c1/C(=N/Nc1ccc(S(N)(=O)=O)cc1)C(=O)N2	0.47
Fc1cccc(COc2ccc(Nc3ncnc4cc(-c5ccc[nH]5)sc34)cc2Cl)c1	-2.47

Compound	inhibition [%]
CCN1CCC(CC(=O)Nc2n[nH]c3nc(-c4cccs4)c(Br)cc23)CC1	-1.4
NC(=O)c1ccc(-c2nc(-c3ccccn3)c(-c3ccc4c(c3)OCO4)[nH]2)cc1	1
CCn1c(-c2nonc2N)nc2c(C#CC(C)(C)O)nc(OC[C@@H](N)c3ccccc3)cc21	77.5
CCn1c(-c2nonc2N)nc2cncc(C(=O)N3CC[C@H](N)C3)c21	49.1
Cc1ccc(NC(=O)c2ccnc(N3CCCC3)c2)cc1-c1ccc(C(=O)NCC2CC2)cc1	-2.06
COc1cc(C)c(NC(=O)CN(C)C)cc1Nc1nc(Nc2cccc(F)c2C(N)=O)c2cc[nH]c2n1	1.08
CCn1c(-c2nonc2N)nc2cnc(Oc3cccc(NC(=O)c4ccc(OCCN5CCOCC5)cc4)c3)cc21	17.5
Nc1nc(-c2ccc3c(c2)C(=Cc2cc(Br)c(O)c(Br)c2)C(=O)N3)cs1	-0.95
COc1ccc(-c2ccncc2)cc1C(N)=O	2.54
CC1=C(C(=O)Nc2ccc3[nH]ncc3c2)C(c2ccc(Cl)c(Cl)c2)CC(=O)N1 (stereo not drawn)	7.32
Fc1cccc(COc2ccc(Nc3ncnc4sc(-c5cccs5)cc34)cc2Cl)c1	1.34
CN1CCC(C(=O)Nc2n[nH]c3nnc(-c4ccccc4)cc23)CC1	2.6
Cc1nn(C)c2cc(N(C)c3ccnc(Nc4cccc(S(N)(=O)=O)c4)n3)ccc12	2.03
COC(=O)Nc1nc2cc(Oc3ccc(NC(=O)Nc4cccc(C(=O)O)c4)cc3)ccc2[nH]1	-3.91
CS(=O)(=O)CCNCc1nc(-c2ccc3ncnc(Nc4ccc(F)c(Cl)c4)c3c2)cs1	1.17
CS(=O)(=O)CCNCc1ccc(-c2ccc3ncnc(Nc4ccc(OCc5ccccc5)c(Cl)c4)c3c2)o1	-0.81
COC(=O)Nc1nc2cc(Oc3cccc(NC(=O)Nc4cc(C(F)(F)F)ccc4F)c3)ccc2[nH]1	2.29
